From the supplement of paper PMC12350171
Counter-ions that a name gives are not always drawn.

Tests used:
Details in all cases: 20 µM
P. vulgatus RND KO = experiment: growth AUC normalised to DMSO control (median) (fraction of control); higher = less growth inhibition, active = hit call of the paper
Outline: (§1)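 For normalised area under the curve, growth curves were truncated at entry into stationary phase, integrated by the trapezoidal rule and divided against vehicle wells on the same plate. The curves came from strains passaged twice overnight without oxygen and then grown in mGAM in 96-well plates at a starting OD578 of 0.01. Each well held an approved-drug library compound at 20 μM with 1% DMSO, and OD578 was read hourly for 24 h in an anaerobic incubator. Values are medians of three biological replicates.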

P. vulgatus WT = experiment: as above
Outline: as §1

[1] = test system: S. enterica typhimurium WT; experiment: as above
Outline: as §1

[2] = test system: S. enterica typhimurium tolC KO; experiment: as above
Outline: as §1

[3] = test system: Haemophilus parainfluenzae; experiment: growth AUC normalised to DMSO control (fraction of control); higher = less growth inhibition, active = hit call of the paper
Outline: (§2)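 After two anaerobic passages, pathogens were added at a starting OD578 of 0.01 to pre-reduced mGAM plates holding compound at 20 μM with 1% DMSO; hemin and NAD were supplemented for Haemophilus parainfluenzae. Sealed with breathable membranes, plates were read at OD578 hourly for 24 h, in three biological replicates. The trapezoidal rule, applied up to the exponential-to-stationary transition, gave the growth-curve AUC, which was normalised to DMSO controls on the same plate.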

[4] = test system: Salmonella enterica typhimurium; experiment: as above
Outline: as §2

Shigella flexneri = experiment: as above
Outline: as §2

Vibrio cholerae = experiment: as above
Outline: as §2

[5] = test system: Yersinia pseudotuberculosis; experiment: as above
Outline: as §2

Measured: growth AUC normalised to DMSO control
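Throughout, for growth AUC normalised to DMSO control (median): active when median AUC fell below 0.1.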

C#C[C@]1(O)C=C[C@H]2[C@@H]3CCC4=CC(=O)CC[C@@H]4[C@H]3CC[C@@]21CC [Gestodene]
inactive: P. vulgatus RND KO 0.978 | P. vulgatus WT 0.978 | [1] 0.997 | [2] 0.995

CCC1(C2=NCCN2)Cc2ccccc2O1 (stereo unspecified) [Efaroxan hydrochloride]
inactive: P. vulgatus RND KO 1.02 | P. vulgatus WT 1.03 | [1] 0.997 | [2] 0.999

NC(=O)CN1CCCC1=O [Piracetam]
inactive: [3] 0.975 | [4] 0.991 | Shigella flexneri 0.957 | Vibrio cholerae 0.992 | [5] 0.993 | P. vulgatus RND KO 0.989 | P. vulgatus WT 0.982 | [1] 0.984 | [2] 0.996

Nc1ccncc1 [Dalfampridine]
inactive: P. vulgatus RND KO 1 | P. vulgatus WT 1.03 | [1] 1.02 | [2] 0.995

C[C@]12C=CC(=O)C=C1CC[C@@H]1[C@@H]2CC[C@@]2(C)[C@H]1CC[C@]2(C)O [Methandrostenolone]
inactive: P. vulgatus RND KO 0.996 | P. vulgatus WT 0.998 | [1] 1.01 | [2] 0.982

NC(=O)OCCCc1ccccc1 [Phenprobamate]
inactive: P. vulgatus RND KO 1.01 | P. vulgatus WT 1.02 | [1] 0.989 | [2] 0.991

C=C[C@H]1CN2CC[C@H]1C[C@H]2[C@H](OC(=O)OCC)c1ccnc2ccc(OC)cc12 [Quinine ethyl carbonate]
inactive: P. vulgatus RND KO 1.01 | P. vulgatus WT 1 | [1] 0.996 | [2] 0.969

C[C@]12CC[C@@H]3c4ccc(OC(=O)N(CCCl)CCCl)cc4CC[C@H]3[C@@H]1CC[C@@H]2O [Estramustine]
inactive: P. vulgatus RND KO 0.982 | P. vulgatus WT 0.984 | [1] 1 | [2] 0.968

C=C1CC[C@@]2(O)[C@H]3Cc4ccc(O)c5c4[C@@]2(CCN3CC2CC2)[C@H]1O5 [Nalmefene hydrochloride]
inactive: [3] 0.969 | [4] 1.01 | Shigella flexneri 1.03 | Vibrio cholerae 1.02 | [5] 1.03 | P. vulgatus RND KO 1 | P. vulgatus WT 1.03 | [1] 1 | [2] 1.01
